system: Plasmodium falciparum; assay: GSK_TCMDC: Inhibition of Plasmodium falciparum 3D7 in whole red blood cells, using parasite LDH activity as an index of growth. Test compounds present at 2uM; assay type: functional

SMILES	Inhibition
Cc1ccc(C2CCN(CCCCNC(=O)c3ccc(NC(=O)c4ccc(Cl)cc4)cc3)CC2)c(OCC2CC2)c1.Cl	100%
COc1ccc(Cn2c(Nc3cccc(C(F)(F)F)c3)nc3cc(C(=O)NCCN4CCCC4)cnc32)cc1Cl	97%
CC(C)CCNC(=O)C1Cc2c([nH]c3ccc(Br)cc23)C2(CCN(Cc3ccccc3)CC2)N1 (stereo unspecified)	96%
COc1ccc(OC)c(NC(=O)C2c3ccccc3C(=O)N(CC(C)C)C2c2cccs2)c1 (stereo unspecified)	100%
FC(F)(F)c1cccc(CNCC2CCN(CC3CCCCC3)CC2)c1.O=C(O)C(F)(F)F	100%

system: Plasmodium falciparum; assay: GSK_TCMDC: Inhibition of Plasmodium falciparum Dd2 in whole red blood cells, using parasite LDH activity as an index of growth. Test compounds present at 2uM; assay type: functional

SMILES	Inhibition
COc1cc(CCN(C)Cc2ccc(OC)c(OC)c2)ccc1NC(=O)c1cccc2c(O)c3cccc(F)c3nc12	26%
Clc1ncnc2ncn(Cc3cccc(Br)c3)c12	56%
CCCN1CCN(c2ccccc2NS(=O)(=O)c2ccc(C(=O)Nc3ccc(Cl)cc3)cc2)CC1.O=C(O)C(F)(F)F	9%
Cc1ccc2c(N/N=C/c3ccccc3[N+](=O)[O-])cc(C)nc2c1	100%
O=C(C=Cc1ccc(Cl)c(Cl)c1)NCCCCCN1CCC(CCCNC(=O)/C=C/c2ccccc2)CC1	33%
CN(C)CCNCc1ccc(-c2ccc3c(Nc4ccc(Cl)cc4F)ccnc3c2)o1	100%
CC(C)Oc1cc2c(cc1NS(=O)(=O)c1ccc(-c3ccc(Cl)cc3)cc1)CCN(C)CC2.Cl	65%
Cc1cc(Nc2ccc(C)c(C)c2)n2nc(C)nc2n1	45%
CCN(c1cc(C)nc(Nc2ccc(Cl)cc2)n1)[C@H]1CCN(Cc2ccccc2)C1	31%
Cl.Clc1ccc(OCCC2CCN(CCCCCCCN3CCC(CCOc4ccc(Cl)c(Cl)c4)CC3)CC2)cc1Cl	82%
COc1ccccc1N1CCN(C(C(=O)NCc2ccc3c(c2)OCO3)c2ccc(C)cc2)CC1 (stereo unspecified)	81%
Cn1nc(-c2ccc(NC(=O)Nc3cc(C(F)(F)F)ccc3F)c(F)c2)c2cnc(NCCCn3ccnc3)nc21.O=C(O)C(F)(F)F	97%
COc1cccc2c(N/N=C/c3cccc([N+](=O)[O-])c3)ccnc12	47%
CCc1sc(-c2cc(Cl)ccc2OC)nc1C(=O)NCCN1CCCCC1.O=C(O)C(F)(F)F	28%
COc1cc(NC(=O)N2CCOC(CCN3CCC(c4ccccc4)CC3)(c3ccc(Cl)c(Cl)c3)C2)cc(OC)c1OC (stereo unspecified)	73%
COCCNC(=O)C(CNC(=O)c1ccc2c(c1)OCO2)NC(=O)c1ccc(-c2ccccc2)cc1 (stereo unspecified)	3%

SMILES	Inhibition
COc1cc2ccccc2c(OC)c1CNCCCCCCNCc1c(OC)cc2ccccc2c1OC.CS(=O)(=O)O	91%
COc1ccc2nccc([C@@H](O)CN3CCC(NC(=O)/C=C/c4cc([N+](=O)[O-])ccc4OC)CC3)c2c1	76%
Nc1nccc2ccc(OC3CCCCC3)cc12.O=CO	41%
O=C(Nc1cccc(-c2cccc(-c3nc4cc(C(F)(F)F)ccc4[nH]3)c2)c1)c1c[nH]cn1	100%
COc1cc2nc(N[C@@H](CO)c3ccccc3)nc(NCc3ccccc3)c2cc1OC	71%
CS(=O)(=O)N(c1ccccc1)c1cc(C(=O)N[C@@H](Cc2ccccc2)[C@H](O)CNC2CC2)cc(N2CCCC2=O)c1	98%
CCN(CC)CCN(CCN(CC)CC)c1ccc(-c2nc3cc(Cl)c(Cl)cc3[nH]2)cc1	97%
COc1ccc(NC(=O)/C=C/c2ccc(Oc3ccccc3Cl)c([N+](=O)[O-])c2)cc1OCCN(C(C)C)C(C)C	97%
Cc1ccc(NC(=O)c2cccc(CN3CCCN(Cc4cccc(O)c4)CC3)c2)cc1.O=C(O)C(F)(F)F	3%
N#Cc1ccc(-c2nc3c(N4CCCC4)cccc3n2CCNCc2ccccc2)cc1.O=C(O)C(F)(F)F	99%
N#CC(c1ccc(Cl)cc1)c1ccc2c(C(F)(F)F)cc(C(F)(F)F)nc2n1 (stereo unspecified)	54%
COc1ccc2nccc(N3CCCN(CCNCc4ccc5c(n4)NC(=O)CS5)CC3)c2n1.Cl	10%
O=C(/C=C/c1ccc(Cl)c(Cl)c1)NCCCCCN1CCCC(C(=O)Nc2ccc(Cl)cc2)C1 (stereo unspecified)	0%
COc1ccc(CNCCCCCCNCCc2ccc(Cl)cc2)cc1OC.Cl	0%
CS(=O)(=O)c1ccc(CNCc2ccc(-c3ccc(-c4nc5cc(C(F)(F)F)ccc5[nH]4)cc3)cc2)cc1.O=C(O)C(F)(F)F	82%
